Assay results published in the OligoGym collection.

Each sequence was assayed against ADORA2B (assay: pooled miR-30 sensor sort-seq; sequence = guide strand). Conditions: shRNA.
Note: reference of the scale not given here.

| Sequence | sensor-assay potency score (higher = more potent) |
| --- | --- |
| TTCATTCGTGGTTCCATCCCAG | -0.119 |
| TTAGAATCCATTCAAGCTGTTG | -0.667 |
| TTTTGTGAAAAGTGTAGCGGAA | 0.0237 |
| TTCACAATGAAAACCAGCCGTG | -0.942 |
| TAATCCACACAGTAAAAGCAGC | -1.13 |
| ATTTTGTGAAAAGTGTAGCGGA | -0.0457 |
| AAACTTTTATACCTGAGCGGGA | -0.968 |
| TATATTTGTCAATCCTTGGAGC | -0.159 |
| TTTCCTTGTGAGGTGTAGCTAT | -0.397 |
| AAGTGTAGCGGAAGTCTCGGTT | -0.00274 |
| TAGCGGAAGTCTCGGTTCCGGT | -1.62 |
| TTTTCCACCATAAACAAGGCAG | -0.459 |
| TTAAAAACAAAAGAGTCTGTTA | -0.121 |

These sequences were tested against ADRA1D in the same assay as above. Conditions: shRNA.

| Sequence | sensor-assay potency score (higher = more potent) |
| --- | --- |
| TTCTTCTCACGGGAGAACTTGA | -1.13 |
| TAGGGACACAGCCTCCACCTCT | -1.05 |
| TACATGACCACGATGACCGCCA | 0.517 |
| TACCGGTCCACGGAGATGGTGC | -1.15 |
| AAGAAGAAAGGGAACCAGCAGA | -0.303 |
| TGCTGTAGTCGGCCAATTCGTA | -0.975 |
| TAGAAGGAGCACACGGAGGAGA | -0.379 |
| TAGTTGGTGACGGTCTGCAGGT | -0.977 |
| TAGATGAGCGGGTTCACGCAGC | -0.546 |
| TACCGCAGAAGCGCTCGTCAGG | -1.24 |
| TTCACGATGAAATAGTTGGTGA | -0.48 |
| TAGTCGGCCAATTCGTAGGCCT | -0.797 |
| TTGGTGACGGTCTGCAGGTGGC | -1.18 |
| TTGGCCGCTTTCTTCTCACGGG | -0.602 |
| TGACAAGCAGGTTACCTGCCAC | -0.511 |
| ATAGTTGGTGACGGTCTGCAGG | -1.13 |
| TACGGTGGCGCTCAGCAGCAGG | -1.13 |
| TGAGAGGATGACAAGCAGGTTA | -0.372 |
| TTGGCGCGCAGCTGGGTCGTGG | -1.53 |
| ATGCGCAGCACCACCTCGGAGG | -1.52 |
| TTCAGCTGCGGGAACAAGGAGC | -0.905 |
| TTGCGCTCGGTCATGATGGCTG | -0.179 |

These sequences were tested against ADRA2B in the same assay as above. Conditions: shRNA.

| Sequence | sensor-assay potency score (higher = more potent) |
| --- | --- |
| TTGTACTCCAGCGCGCGGCTCA | -0.722 |
| TTGGCGATCAGGTAGATGCGCA | -0.201 |
| TAACAGGGTTCAGTGAGCTGTT | -0.17 |
| TTCAGTGAGCTGTTGCAGTAGC | 0.233 |
| AAGGTGAAGCGCTTCTCCCGGG | -0.311 |
